Measurements taken from PubChem BioAssay (NCI).
About 79,000 compounds went through this panel and 15% of them were active in at least one assay; those are over-represented in the sample as a whole. Active and inactive are the calls of the source. No stated cut-off is given here; in the data, active means growth inhibition above about 70%; inactive means the rest.

test: NCI Yeast Anticancer Drug Screen. Data for the sgs1 mgt1 strain (AID 161);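 further: 0% = growth of cultures given vehicle only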; conditions: S. cerevisiae sgs1 mgt1 strain, at 50.0 µM, active compounds read high
In short: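 Percent growth inhibition was derived by comparing compound-exposed mutant yeast with vehicle-exposed cultures. The strain carries alterations in DNA damage repair.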

SMILES | growth inhibition
CCCCC/C(C)=C(\C#N)C(=O)OC | -19.2% (inactive)
CCOC(=O)CC(C)C(C(=O)OCC)C(=O)OCC (stereo not given) | -9.15% (inactive)
CC(=O)c1sc2c(c1OC(=O)c1ccco1)c(=O)n(-c1ccccc1)c(=S)n2-c1ccccc1 | 23.7% (inactive)
COc1nc2c(c(O)c(C)c(=O)n2OC2OCC(OC(C)=O)C(OC(C)=O)C2OC(C)=O)c(=O)n1C (stereo not given) | -30.6% (inactive)
Cn1c2ccccc2c2oc(CO)cc(=O)c21 | 5.8% (inactive)
CCN(C=O)c1ccccc1 | -6.95% (inactive)
COc1cc(NC(C)CNC(C)C)c2ncccc2c1 (stereo not given) | -2.1% (inactive)
CN(C)C(=O)C(NCCO)c1ccccc1 (stereo not given) | -11.2% (inactive)
CCN(CC)CCCNc1ncc(C)c2[nH]c3ccncc3c12 | 0.4% (inactive)
C/C=C/C(O)CCCC (stereo not given) | 4.15% (inactive)
Cc1ccc(C)c(NC(=O)C(=O)C2C(=O)N(c3ccccc3)N=C2N)c1 (stereo not given) | -1.25% (inactive)
Cn1c2cc(Cl)c(Cl)cc2nc2cc3c(cc21)c(Cl)c(=O)c1cc2cc(Cl)c(Cl)cc2cc13 | 11.3% (inactive)
COC(=O)c1ccc(SCCC(=O)CNc2nc(N)nc(N)c2[N+](=O)[O-])cc1 | 17.6% (inactive)
Cc1cc(Cl)cc(Cl)c1OCC(=O)O | 4.4% (inactive)
NC(=O)c1ccccc1O | 11.4% (inactive)
C/C(=N/NC(N)=O)C1c2ccccc2Cc2ccccc21 | 4.85% (inactive)
O=C(O/N=C(\c1ccccc1)C(Br)c1ccccc1)c1ccccc1 (stereo not given) | 2.9% (inactive)
N#CC1(C(c2cccc3ccccc23)c2cccc3ccc4ccccc4c23)CC(=O)OC1=O (stereo not given) | 14.1% (inactive)
CCC(C)OC(=S)S.[Cu+2] (stereo not given) | -0.85% (inactive)
COc1ccc2[nH]c3c(C)c4c(c(C)c3c2c1)CN(C)CC4 | -17.2% (inactive)

SMILES | growth inhibition
COC(=O)[C@H]1C=C[C@H](OC2OC(COC(C)=O)C(OC(C)=O)C(OC(C)=O)C2OC(C)=O)n2c(=O)n(-c3ccccc3)c(=O)n21 (stereo not given in full) | -1.25% (inactive)
CCOC(CN=Cc1ccc2c(c1)Sc1ccccc1O2)OCC | 88.2% (active)
CCOc1ccc(NC(=O)CC2SC(=Nc3ccc(C)cc3)NC2=O)cc1 (stereo not given) | -5.3% (inactive)
CN(C)C(=O)Sc1ccc(O)cc1 | -4.65% (inactive)
CC(=O)c1cc2c(cc1C)C(C)(C)CCC2 | 3.1% (inactive)
CCOC(=O)C1=C(C)Oc2cc3c(cc2C1c1cc(OC)c(O)c(OC)c1)OCO3 (stereo not given) | 38.5% (inactive)
CN(C)NC(=O)Nc1ccc2ccccc2c1 | -8.55% (inactive)
Cc1cc(C)c2c(=O)c3c(oc2c1)O[C@@](C)(CO)C[C@@H]3c1ccccc1 | 2.3% (inactive)
COc1ccc(-c2cc(C(=O)Nc3cccc(C(F)(F)F)c3)[nH]c(=S)n2)cc1 | -42% (inactive)
O=C1NC(=O)C2(CCN(Cc3ccccc3)CC2)N1c1ccccc1 | -5.1% (inactive)
CC(=O)Oc1c(C)cc2c(c1C)C(C)(C)CN2C(=O)C(C)(C)C | 17.6% (inactive)
COC(=O)C(C(C[N+](=O)[O-])c1ccco1)=P(c1ccccc1)(c1ccccc1)c1ccccc1 (stereo not given) | 45.6% (inactive)
Cn1ccc2c([N+](=O)[O-])cccc2c1=O | 2.55% (inactive)
CS(=O)(=O)N(CCC#N)c1ccc(C=O)cc1 | -7.4% (inactive)
OCC1CCCC1 | -0.05% (inactive)
CC1([N+](=O)[O-])COC2(CCCC2)OC1 | 4.75% (inactive)
COc1ccccc1NCS(=O)(=O)O | -5.95% (inactive)
CCc1ccc2c(c1)C(=O)c1c(c(-c3ccccc3)c3ccccc3c1-c1ccccc1)C2=O | -6.4% (inactive)
CNc1ncnc2nc(C)c(C)nc12 | -7.4% (inactive)
O=C(c1ccc(O)c(C(=O)O)c1)c1ccc(O)c(C(=O)O)c1 | -5.3% (inactive)
